According to PMC4336329 (PLoS ONE, 2015):
The whole screen tested about 310,000 compounds, of which about 14,000 (4.5%) showed an effect of 50% or more. Effects have a minus sign here. Only a selection was taken, and strong results are over-represented in it overall.

Biological target: human ether-à-go-go-related gene (hERG) potassium channel (human, UniProt Q12809)
Assay: primary screen, population patch clamp on CHO cells stably expressing hERG; higher = less effect of the substance
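Further: peak tail current of the secondary pulse compared with the same well before compound.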

Chain of human ether-à-go-go-related gene (hERG) potassium channel (Q12809 whole entry, looked up): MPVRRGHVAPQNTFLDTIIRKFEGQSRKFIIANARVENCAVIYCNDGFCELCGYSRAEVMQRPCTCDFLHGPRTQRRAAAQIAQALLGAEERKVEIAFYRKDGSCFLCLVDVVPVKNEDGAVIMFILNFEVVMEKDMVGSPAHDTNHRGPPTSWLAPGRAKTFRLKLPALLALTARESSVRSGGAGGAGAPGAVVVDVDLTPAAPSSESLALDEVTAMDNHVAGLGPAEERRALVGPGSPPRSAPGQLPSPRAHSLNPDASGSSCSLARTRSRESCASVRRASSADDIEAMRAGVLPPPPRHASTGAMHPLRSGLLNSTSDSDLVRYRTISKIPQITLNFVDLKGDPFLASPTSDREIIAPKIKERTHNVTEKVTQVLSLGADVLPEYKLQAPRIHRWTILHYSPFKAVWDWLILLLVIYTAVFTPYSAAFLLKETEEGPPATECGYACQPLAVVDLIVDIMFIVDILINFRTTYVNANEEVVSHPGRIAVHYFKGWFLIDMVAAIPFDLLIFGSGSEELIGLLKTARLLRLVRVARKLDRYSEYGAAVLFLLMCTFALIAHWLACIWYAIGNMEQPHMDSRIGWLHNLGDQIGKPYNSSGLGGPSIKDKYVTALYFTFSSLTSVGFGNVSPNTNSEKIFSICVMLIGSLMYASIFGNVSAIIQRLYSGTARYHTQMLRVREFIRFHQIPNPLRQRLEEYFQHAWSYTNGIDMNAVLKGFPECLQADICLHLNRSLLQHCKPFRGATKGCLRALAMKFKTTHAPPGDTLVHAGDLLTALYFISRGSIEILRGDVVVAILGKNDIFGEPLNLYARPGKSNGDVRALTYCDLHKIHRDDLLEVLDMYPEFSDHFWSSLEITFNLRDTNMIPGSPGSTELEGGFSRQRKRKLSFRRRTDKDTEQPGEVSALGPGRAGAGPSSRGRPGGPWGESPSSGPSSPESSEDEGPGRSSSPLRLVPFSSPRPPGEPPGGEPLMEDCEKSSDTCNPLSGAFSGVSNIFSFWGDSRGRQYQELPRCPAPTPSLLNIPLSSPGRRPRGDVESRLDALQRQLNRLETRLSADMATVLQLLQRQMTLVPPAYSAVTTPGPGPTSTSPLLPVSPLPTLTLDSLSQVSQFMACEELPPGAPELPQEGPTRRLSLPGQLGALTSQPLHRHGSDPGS

Going from `Cc1cc(Cl)ccc1OCC(=O)NC(=S)Nc1ccc(Cl)cn1` to `Cn1c(C(=O)NCc2cccnc2)cc2sc(Cl)cc21`, the “hERG current change (%, negative = inhibition) at 10uM” value falls from 10.9% to -43.9%.

First: Cc1nonc1OCC(C)(COc1nonc1C)NC(=O)c1ccc(Cl)cc1
Second: Cc1ccc(C(=O)NC(C)(COc2nonc2C)COc2nonc2C)cc1
The “hERG current change (%, negative = inhibition) at 10uM” value of the first is lower: -61.1% for the first, -40% for the second.

Going from `Cc1nonc1OCC(C)(COc1nonc1C)NC(=O)c1ccccc1` to `O=C(O)COc1ccccc1/C=N/NC(=O)CSc1nc2ccccc2s1`, the “hERG current change (%, negative = inhibition) at 10uM” value rises from -6.59% to 9.71%.

First: Cn1c(=O)n(Cc2ccccc2F)c2ccccc21
Second: CCn1c(=O)c(C(=O)NCc2ccccc2)c(O)c2ccccc21
The “hERG current change (%, negative = inhibition) at 10uM” value of the first is lower: -16.3% for the first, 19.1% for the second.

Compared with `CC(=O)c1ccc2c(c1)C1C(Cl)C(Sc3ccccc3[N+](=O)[O-])CC1C(c1ccccc1)N2` (stereo not drawn), `CC(=O)c1ccc2c(c1)C1C(Cl)C(Sc3ccccc3[N+](=O)[O-])CC1C(C(=O)O)N2` (stereo not drawn) is lower in “hERG current change (%, negative = inhibition) at 10uM” value: 15.1% for the first, -20.8% for the second.

First: CCN(CC)C(=O)c1ccc2c(c1)C1C(Cl)C(Sc3ccccc3[N+](=O)[O-])CC1C(C(=O)O)N2 (stereo not drawn)
Second: CCn1c(=O)c(C(=O)NNS(=O)(=O)c2ccc(NC(=O)OC)cc2)c(O)c2ccccc21
The “hERG current change (%, negative = inhibition) at 10uM” value of the first is lower: -59.3% for the first, -56.3% for the second.

First: CN(Cc1nc(-c2cccc(Cl)c2)no1)C1CCOCC1
Second: O=C(NCc1ccccc1)c1cccc(OCC(=O)N2CCN(C(=O)c3ccco3)CC2)c1
The “hERG current change (%, negative = inhibition) at 10uM” value of the first is higher: -22.7% for the first, -41.1% for the second.

Compared with `CCCn1c(=O)c(C(=O)NNS(=O)(=O)c2ccc(NC(=O)OC)cc2)c(O)c2ccccc21`, `COC(=O)Nc1ccc(S(=O)(=O)NNC(=O)c2c(O)c3ccccc3n(C)c2=O)cc1` is higher in “hERG current change (%, negative = inhibition) at 10uM” value: 9.85% for the first, 25.9% for the second.

First: CCn1c(C(=O)NCc2cccnc2)cc2sc(Cl)cc21
Second: Cn1c(C(=O)NCc2cccnc2)cc2sccc21
The “hERG current change (%, negative = inhibition) at 10uM” value of the first is lower: -57.2% for the first, -10.2% for the second.

First: CCCCn1c(=O)c(C(=O)NCc2ccncc2)c(O)c2ccccc21
Second: CCCCCn1c(=O)c(C(=O)NCc2ccncc2)c(O)c2ccccc21
The “hERG current change (%, negative = inhibition) at 10uM” value of the first is higher: -44% for the first, -53.7% for the second.

Going from `CCCn1c(=O)c(C(=O)NCc2cccnc2)c(O)c2ccccc21` to `CCn1c(=O)c(C(=O)NCc2cccnc2)c(O)c2ccccc21`, the “hERG current change (%, negative = inhibition) at 10uM” value falls from -34.7% to -56.4%.

First: CCCCCn1c(=O)c(C(=O)NCc2ccccc2)c(O)c2ccccc21
Second: COc1ccccc1/C=N/NC(=O)CC(=O)NCc1cccnc1
The “hERG current change (%, negative = inhibition) at 10uM” value of the first is higher: 15.2% for the first, 7.63% for the second.
